SMILES strings stand for the structures. About 83,000 compounds went through this panel and 20% of them were active in at least one assay; those are over-represented in the sample as a whole.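 Assay: single dose, 48 h. Readout: percent growth (0 = no net growth; negative = cell death). Active: <10.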 Values without a mark were called inactive. Active and inactive are the calls of the source.

Test systems include RPMI-8226 leukemia; OVCAR-8 ovarian; OVCAR-5 ovarian; OVCAR-4 ovarian; SK-OV-3 ovarian; IGROV1 ovarian; OVCAR-3 ovarian; HS 578T breast; NCI/ADR-RES ovarian; T-47D breast; BT-549 breast; MDA-MB-435 melanoma; SW-620 colon; MCF7 breast; HCT-116 colon; HCC-2998 colon; KM12 colon.
What all share (experiment): NCI-60 one-dose screen, 48 h (100 = growth as untreated, 0 = no growth, -100 = all killed)
Holding throughout (conditions): 10 µM unless noted

As to `O=C(Nc1ccc(S(=O)(=O)NC2CCCCCC2)cc1)C(c1ccccc1)S(=O)(=O)c1ccc(F)cc1` (stereo unspecified), the growth in the assay with RPMI-8226 leukemia is -23.1% (active); in the assay on OVCAR-8 ovarian it was 8.45% (active); in the assay on OVCAR-5 ovarian it was 5.42% (active); with OVCAR-4 ovarian it was 4.28% (active); in the assay with SK-OV-3 ovarian, 3.67% (active); in the assay with IGROV1 ovarian, 9.4% (active). Further, the growth in the assay with OVCAR-3 ovarian was 3.59% (active); with HS 578T breast it was -2.41% (active); with NCI/ADR-RES ovarian, 15.1%; in the assay on T-47D breast it was 8.11% (active); with BT-549 breast, -3.97% (active); with MDA-MB-435 melanoma, -17% (active). For the same compound, the growth in the assay on SW-620 colon was 24.6%; with MCF7 breast it was 0.0605% (active); in the assay with HCT-116 colon it was 5.61% (active); in the assay on HCC-2998 colon, 15.4%; in the assay on KM12 colon, 5.09% (active).
Consider `C#Cc1cccc(Nc2ncnc3ccc(NC(=O)c4ccccc4)cc23)c1`, for which the growth with RPMI-8226 leukemia was 64.6%; in the assay with OVCAR-8 ovarian it was 81.1%; in the assay with OVCAR-5 ovarian it was 83.4%; in the assay on OVCAR-4 ovarian, 80.4%; with SK-OV-3 ovarian it was 75.3%; with IGROV1 ovarian, 33.7%. Besides, the growth in the assay with OVCAR-3 ovarian is 66.2%; in the assay on HS 578T breast, 102%; in the assay with NCI/ADR-RES ovarian it was 69.8%; in the assay on T-47D breast, 61.4%; with BT-549 breast, 74.6%; in the assay with MDA-MB-435 melanoma it was 84%. In addition, the growth is 100% in the assay on SW-620 colon; 72.1% in the assay with MCF7 breast; 76% in the assay on HCT-116 colon; 97.7% in the assay on HCC-2998 colon; 90% with KM12 colon.
Turning to `COC(=O)CCc1cc(O)c2c(c1)[C@@H](C(=O)OC)[C@H](c1ccc(O)c(O)c1)O2`, the growth in the assay with RPMI-8226 leukemia was 80.5%; in the assay on OVCAR-8 ovarian, 90.6%; in the assay with OVCAR-5 ovarian, 98.3%; in the assay on OVCAR-4 ovarian, 83%; with SK-OV-3 ovarian, 97.4%; in the assay with IGROV1 ovarian it was 88.1%. The growth was 27.5% in the assay with OVCAR-3 ovarian; 74.3% in the assay with HS 578T breast; 87.8% in the assay on NCI/ADR-RES ovarian; 66% in the assay on T-47D breast; 51.7% in the assay on BT-549 breast; 4.1% (active) with MDA-MB-435 melanoma. In addition, the growth in the assay with SW-620 colon is 63.8%; in the assay with MCF7 breast, 23.7%; in the assay with HCT-116 colon, 59.5%; in the assay on HCC-2998 colon, 94.9%; in the assay on KM12 colon, 55.8%.
Take `CCCCCOC(=O)c1ccccc1O`: the growth was 102% in the assay with RPMI-8226 leukemia; 107% with OVCAR-8 ovarian; 105% in the assay on OVCAR-5 ovarian; 95.9% in the assay with OVCAR-4 ovarian; 92.2% with SK-OV-3 ovarian; 111% in the assay on IGROV1 ovarian. Also, the growth in the assay on OVCAR-3 ovarian is 102%; in the assay on HS 578T breast, 103%; in the assay with NCI/ADR-RES ovarian it was 110%; in the assay on T-47D breast it was 85.8%; in the assay with BT-549 breast, 93.4%; in the assay with MDA-MB-435 melanoma, 102%. The growth was 105% in the assay on SW-620 colon; 87.6% with MCF7 breast; 98.9% with HCT-116 colon; 109% in the assay with HCC-2998 colon; 105% with KM12 colon.
With `CC(C)(C)CC(C)(C)Cc1ccc(OCCOCC[N+](C)(C)Cc2ccccc2)cc1`, the growth with RPMI-8226 leukemia was -53.4% (active); in the assay with OVCAR-8 ovarian, 22.8%; with OVCAR-5 ovarian, 74%; with OVCAR-4 ovarian, 7.03% (active); in the assay with SK-OV-3 ovarian, 46.9%; in the assay on IGROV1 ovarian, -16.7% (active). For the same compound, the growth in the assay on OVCAR-3 ovarian is 0.137% (active); in the assay on HS 578T breast, 26.3%; with NCI/ADR-RES ovarian, 99.9%; in the assay with T-47D breast it was 0.793% (active); in the assay on BT-549 breast, -16% (active); in the assay on MDA-MB-435 melanoma it was -23.9% (active). For the same compound, the growth in the assay on SW-620 colon is 30.2%; in the assay with MCF7 breast, 12.9%; with HCT-116 colon, 20.8%; with HCC-2998 colon, -10% (active); in the assay with KM12 colon it was -52.6% (active).
`CN(C)CSc1nc2ccccc2s1`: the growth with RPMI-8226 leukemia was 98.7%; in the assay on OVCAR-8 ovarian, 104%; with OVCAR-5 ovarian, 93.6%; in the assay on OVCAR-4 ovarian, 102%; in the assay on SK-OV-3 ovarian it was 84.7%; in the assay on IGROV1 ovarian it was 83.7%. In addition, the growth in the assay with OVCAR-3 ovarian was 99.9%; in the assay on HS 578T breast, 116%; with NCI/ADR-RES ovarian, 102%; with T-47D breast, 86.7%; in the assay on BT-549 breast, 81.1%; in the assay on MDA-MB-435 melanoma it was 99.9%. Besides, the growth was 104% with SW-620 colon; 87.3% with MCF7 breast; 89.7% in the assay with HCT-116 colon; 97.7% in the assay with HCC-2998 colon; 98.3% with KM12 colon.
In the case of `COC(=O)c1nc(-c2ccccc2)oc1S(=O)(=O)n1nc(C)cc1N`, the growth in the assay with RPMI-8226 leukemia was 53.2%; with OVCAR-8 ovarian it was 95.3%; with OVCAR-5 ovarian, 103%; in the assay on OVCAR-4 ovarian, 104%; with SK-OV-3 ovarian it was 106%; with IGROV1 ovarian, 61%. The growth is 20.4% in the assay with OVCAR-3 ovarian; 93.6% in the assay on HS 578T breast; 101% with NCI/ADR-RES ovarian; 22.5% in the assay on T-47D breast; 69.8% in the assay with BT-549 breast; 79.6% in the assay with MDA-MB-435 melanoma. Moreover, the growth was 6.13% (active) in the assay on SW-620 colon; 60.2% with MCF7 breast; 67.9% in the assay with HCT-116 colon; 115% in the assay on HCC-2998 colon; 96.3% in the assay with KM12 colon.
`COc1ccc(-c2nnc(N3CCN(C(=O)CN4CCN(c5ccc(OC)cc5)CC4)CC3)nc2-c2ccc(OC)cc2)cc1`: the growth was -59.8% (active) in the assay with RPMI-8226 leukemia; -54.9% (active) with OVCAR-8 ovarian; 111% in the assay with OVCAR-5 ovarian; -48.3% (active) in the assay with OVCAR-4 ovarian; 101% in the assay with SK-OV-3 ovarian; -60.8% (active) in the assay on IGROV1 ovarian. Moreover, the growth in the assay with OVCAR-3 ovarian was -96.1% (active); in the assay with HS 578T breast it was 21%; in the assay on NCI/ADR-RES ovarian it was -40.6% (active); in the assay with T-47D breast it was -64.5% (active); with BT-549 breast, -81.8% (active); in the assay with MDA-MB-435 melanoma, -68.1% (active). Further, the growth in the assay on SW-620 colon is -92.5% (active); in the assay with MCF7 breast, -69.8% (active); with HCT-116 colon, -41.1% (active); with HCC-2998 colon, 33.9%; in the assay with KM12 colon it was -13.1% (active).

For the origin of these results see PubChem BioAssay (NCI).
